These results are taken from PubChem BioAssay (NCATS).

Several values for one entry are separate records, joined by “and”; a condition that tells them apart may be missing. Identical values can stand only once. Inconclusive results are not listed. A number with no mark means an inactive call. Activity calls are given as the source filed them. Calls come from the whole dose curve; as a rule, active = well fitted curve in the direction sought with a large enough effect; inconclusive = small, poorly fitted or top-dose-only effect, or another doubt; inactive = no such curve, though single readings can be large; an effect the other way counts as inactive or inconclusive.

Test [1] concerns CRL-7250. Kind of test: Cytotoxic Profiling of Annotated Libraries Using Quantitative High-Throughput Screening (AID 1296008). For max response: % is set by controls: 0 for no effect and ±100 for the full control effect. Note: nearly all actives have a fitted effect of over 60% in size. To be noted: Five cell lines viability, CellTiter-Glo ATP luminescence, 48-72 h; max response: stronger effect = lower value. The gist of the method:
(§1)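 Compounds were pin-transferred onto cells and incubated 48 or 72 hr at 37 degree Celsius, 95% humidity. CellTiter-Glo was added, plates sat 10 min at room temperature, then ATP-coupled luminescence was imaged as the viability read-out.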
Background: ATP-based viability assays read luminescence as a measure of living cells.

Test [2] has as its system HEK293. The test is described as above. To be noted: Five cell lines viability, CellTiter-Glo ATP luminescence, 48-72 h; max response: stronger effect = lower value. The method in brief:
as §1

In test [3] the test system is HaCat. The test is described as above. The note with it: Five cell lines viability, CellTiter-Glo ATP luminescence, 48-72 h; max response: stronger effect = lower value. The gist of the method: as §1
The subject of test [4] is KB-3-1. The test is described as above. The note with it: Five cell lines viability, CellTiter-Glo ATP luminescence, 48-72 h; max response: stronger effect = lower value. The method in brief:
as §1

The test system of test [5] is NIH3T3. The description is as above. The note with it: Five cell lines viability, CellTiter-Glo ATP luminescence, 48-72 h; max response: stronger effect = lower value. The method in brief: as §1
Test [6] deals with HEK293T. Put plainly: qHTS assay to identify novel small-molecules to repurpose for Merkel cell carcinoma treatment (AID 1296009). Note: nearly all actives have a fitted effect of over 60% in size. The note with it: MCC and control cell lines, CellTiter-Glo viability, 72 h; series mostly up to 44.8 µM. The gist of the method: (§2)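 Luminescence from CellTiter-Glo, read 10 min after addition at room temperature, reported viability following a 72 hr, 37 degree celsius treatment with NPC or MIPE compounds in titration; values normalized to plate controls.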
A general note: In qHTS, concentration-response curves come from the screen itself.

Test [7] has as its system C33A. Put plainly: Primary qHTS to identify gynecologic anti-cancer compounds using libraries of approved drugs and bioactive compounds (AID 1345084). For activity change, negative = cytotoxicity: % is set by controls: 0 for no effect and ±100 for the full control effect. Note: nearly all actives have a fitted effect of over 55% in size. To be noted: Gynecologic cancer cell panel viability, ATPlite luminescence, 48 h; series mostly up to 57.5 µM. The method in brief: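 Cytotoxicity screen measuring ATP content by luciferase luminescence. Each compound is applied at five concentrations for 48 h at 37 C with 5% CO2.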

Test [8] concerns NIH3T3. Put plainly: qHTS assay to identify novel small-molecules to repurpose for Merkel cell carcinoma treatment (AID 1296009). Note: nearly all actives have a fitted effect of over 60% in size. To be noted: MCC and control cell lines, CellTiter-Glo viability, 72 h; at 44.8 µM (top of the series) unless noted. The gist of the method: as §2
Potency is the fitted concentration of half-maximal effect.

For the compound `C=C1[C@H]2CC[C@]3(O)[C@@](CC[C@@H]4[C@](C)(C(=O)O)CCC[C@]43C)(C2)[C@H]1OC(=O)/C(C)=C\C`, the results for the max response in test [1], in test [3] and in test [5] were 2.63%, -13.2% and 0.4%, respectively. Also, the result in test [2] and in test [4] was inactive. The Potency entry in test [6] and in test [7] was “inactive” each time.
With `COC1CC(=O)C23C(=O)NC(CC(C)C)C2C(C)C(C)=CC3/C=C(\C)CCC1O` (centres undefined), the compound was classed as inactive in test [1] and in test [2]. Further, the max response in test [3] is -17.4%; in test [4], 0.905%; in test [5], -0.706%. For the same compound, the Potency result in test [6] and in test [7] was “inactive” in each case.
Turning to `CCNC(=O)[C@H]1O[C@H](n2cnc3c(NCC(c4ccccc4)c4ccccc4)nc(C(=O)NCCNC(=O)NC4CCN(c5ccccn5)CC4)nc32)[C@H](O)[C@@H]1O`, the max response is -2.5% in test [1], -11.9% in test [3], 2.94% in test [4] and 1.64% in test [5]. Moreover, the result in test [2] was inactive. Moreover, the Potency result in test [6] and in test [7] was “inactive” each time.
Consider `COC(=O)C12C(=O)C(C)=C(O)C1(C)C(C)=CC1C34CCC(OC3=O)C(C)(C)C4CCC12C` (centres undefined), for which the max response in test [1] was -4.32%; in test [3] it was 1.85%; in test [4], 6.41%. For the same compound, the compound was called inactive in test [2] and in test [5]. For the same compound, the Potency result in test [6] and in test [7] was “inactive” throughout.
As to `OCC1=CC[C@@H]2C=CO[C@@H](O[C@@H]3O[C@H](CO)[C@@H](O)[C@H](O)[C@H]3O)[C@H]12`, the compound was classed as inactive in test [1], in test [2] and in test [4]. Also, the max response in test [3] was -13.7%; in test [5], -0.173%. In addition, the Potency result in test [6] and in test [7] was “inactive” in each case.
As for `CC1CCC2(C)C(CC(O)C(O)C23CO3)C1(C)CCC1=CC(O)OC1=O` (centres undefined), the max response in test [1] was 3.32%; in test [3], 0.263%; in test [4], -2.97%; in test [5] it was -4.84%. For the same compound, the result in test [2] was inactive. Besides, the Potency entry in test [6] and in test [7] was “inactive” in each case.
Take `O=c1c2ccccc2nc2n1CCC2O` (centres undefined): the compound was classed as inactive in test [1], in test [2] and in test [4]. Further, the max response was 4.07% in test [3] and 2.87% in test [5]. Besides, the Potency entry in test [6] and in test [7] was “inactive” in each case.
As to `CC1=CC(=O)C2C(C)(C)CC(O)CC2(C)C1CO` (centres undefined), the max response was -38.7% in test [1], -3.16% in test [3] and 2.39% in test [5]. The outcome in test [2] and in test [4] was inactive. For the same compound, the Potency result in test [6] and in test [7] was “inactive” in each case.
`O=C(CCO[C@@H]1O[C@H](CO)[C@@H](O)[C@H](O)[C@H]1O)c1ccc(O)cc1`: the max response is 3.35% in test [1], -12% in test [3] and -1.69% in test [5]. The compound was classed as inactive in test [2] and in test [4]. For the same compound, the Potency entry in test [6] and in test [7] was “inactive” in each case.
As to `C=C1CC2C3(C)C(OC(C)=O)CC(=O)OC(C)(C)C3C(O)C(OC(C)=O)C2(C)C2C(=O)OC(C)C(=O)C12C` (centres undefined), the max response in test [1] was -7.53%; in test [3], -15.7%; in test [4], 8.43%; in test [5], -3.76%. Further, in test [2], the call was inactive. For the same compound, the Potency result in test [6] and in test [7] was “inactive” throughout.
Take `OCc1ccccc1O[C@@H]1O[C@H](CO)[C@@H](O)[C@H](O)[C@H]1O`: the max response is -0.323% in test [1], -0.335% in test [3], 6.41% in test [4] and -2.31% in test [5]. Further, the call in test [2] was inactive. Further, the Potency entry in test [6] and in test [7] was “inactive” each time.
For the compound `C[C@@H]1O[C@@H](O[C@H]2[C@H](O[C@H]3CC[C@@]4(C)C(CC[C@]5(C)C4CC=C4C6CC(C)(C)CC[C@]6(C(=O)O[C@@H]6O[C@H](CO[C@@H]7O[C@H](CO)[C@@H](O[C@@H]8O[C@@H](C)[C@H](O)[C@@H](O)[C@H]8O)[C@H](O)[C@H]7O)[C@@H](O)[C@H](O)[C@H]6O)CC[C@]45C)[C@]3(C)CO)OC[C@H](O)[C@@H]2O)[C@H](O)[C@H](O)[C@H]1O` (some centres undefined), the compound was called inactive in test [1] and in test [2]. Moreover, the max response in test [3] is -8.43%; in test [4], 4.12%; in test [5], -6.66%. In test [6], the outcome is “inactive [at 9.27 µM]”. Also, in test [7], the activity change, negative = cytotoxicity is -8.84% [at 6.55 µM].
Take `C=C1CC23CCC4[C@@](C)(CCC[C@@]4(C)C(=O)O)C2CCC1C3` (some centres undefined): the max response in test [1] was -2.77%; in test [3], -11.3%; in test [4], 2.07%; in test [5], 3.55%. In addition, the call in test [2] was inactive. Further, the Potency result in test [6] and in test [7] was “inactive” each time.
Take `CC(C)(C)NCc1cc(Nc2ccnc3cc(Cl)ccc23)c2c(c1O)CCCC2`: the max response is 1.77% in test [1], -6.14% in test [3] and 7.98% in test [4]. The compound was classed as inactive in test [2] and in test [5]. In test [6], the outcome was “inactive [at 0.588 µM]”. Further, in test [7], the activity change, negative = cytotoxicity is 15.8% [at 0.462 µM].
Take `CC(=O)OC[C@@]12[C@@H](OC(C)=O)C[C@@H](C)[C@](C)([C@@H]3C[C@H]4C=CO[C@H]4O3)[C@H]1CCC[C@]21CO1`: the max response is 0.841% in test [1], 2.97% in test [3] and -2.5% in test [5]. The compound was classed as inactive in test [2] and in test [4]. Also, the Potency result in test [6] and in test [7] was “inactive” throughout.
Take `C=C1[C@@H]2[C@H]3OC(=O)C(=C)[C@@H]3CC[C@@](C)(O)[C@@H]2C[C@@H]1O[C@@H]1O[C@H](CO)[C@@H](O)[C@H](O)[C@H]1O`: the max response in test [1] was -4.93%; in test [3] it was -10.8%; in test [4], 1.42%; in test [5] it was -3.98%. Further, the compound was called inactive in test [2]. Moreover, the Potency entry in test [6] and in test [7] was “inactive” throughout.
Take `C[C@@H]1CC[C@]2(C)C3(C)CC[C@@]2(OC3=O)[C@@]12C[C@H](c1ccoc1)OC2=O`: the max response in test [1] was -6.81%; in test [3], -0.0916%; in test [4], -4.36%; in test [5], -0.649%. Also, the compound was called inactive in test [2]. Besides, the Potency result in test [6] and in test [7] was “inactive” each time.
In the case of `Cc1ccc(C(=O)Nc2ccc(Oc3cc4cnn(C)c4cc3-c3cn[nH]c3)c(F)c2)c(=O)n1-c1ccc(F)cc1`, the Potency in test [1] is 4670 nM (active); in test [2], 5.8 µM (active) and 3.31 µM (active); in test [3], 16600 nM (active); in test [4], 5.17 µM (active); in test [5] it was 4110 nM (active). Further, the Potency result in test [7] is “inactive”.
With `O=C(OCC12OC1C=CC(OC(=O)c1ccccc1)C2O)c1ccccc1` (centres undefined), the max response in test [1] is 4.27%; in test [3], 0.27%; in test [4], 9.03%; in test [5] it was -13.1%. Moreover, the compound was called inactive in test [2]. Also, the Potency entry in test [6] and in test [7] was “inactive” each time.
`COc1ccc(C[C@H](N)C(=O)N[C@H]2[C@@H](O)[C@H](n3cnc4c(N(C)C)ncnc43)O[C@@H]2CO)cc1`: the Potency was 920 nM (active) in test [1]; 1300 nM (active) in test [3]; 5.17 µM (active) and 517 nM (active) in test [4]; 2310 nM (active) in test [5]; 1160 nM (active) in test [6]; 2820 nM (active) in test [7].
For `CC1(C)NC2N(C1=O)c1ccccc1C2(O)CC(C(=O)O)n1cnc2ccccc2c1=O` (centres undefined), the compound was classed as inactive in test [1], in test [2] and in test [4]. The max response in test [3] was -3.78%; in test [5], -5.13%. Further, the Potency result in test [6] and in test [7] was “inactive” throughout.
Turning to `C[C@@H]1O[C@@H](O[C@H]2[C@H](O[C@H]3CC[C@@]4(C)C(CC[C@]5(C)C4CC=C4[C@@H]6CC(C)(C)CC[C@]6(C(=O)O)CC[C@]45C)[C@]3(C)CO)OC[C@H](O)[C@@H]2O)[C@H](O)[C@H](O[C@@H]2OC[C@@H](O)[C@H](O)[C@H]2O)[C@H]1O` (some centres undefined), the max response is 0.8% in test [1], 3.75% in test [3] and -3.35% in test [5]. Besides, the result in test [2] and in test [4] was inactive. Further, the outcome in test [6] is “inactive [at 9.27 µM]”. The activity change, negative = cytotoxicity in test [7] is -12% [at 11.6 µM].
Consider `CCC[C@@H]1C[C@@H](C(=O)N[C@@H]([C@H]2O[C@H](SC)[C@H](OP(=O)(O)O)[C@@H](O)[C@H]2O)[C@H](C)Cl)N(C)C1`, for which the max response was -7.94% in test [1]; -4.58% in test [2]; 4.98% in test [3]; -22.3% and -12.7% and 0.837% in test [4]. Besides, the compound was called inactive in test [5]. Also, the outcome in test [8] is “inactive [at 17.4 µM]”. In addition, the Potency result in test [7] was “inactive”.
